Usually AC50 stands for the midpoint of the concentration-response curve, whichever way the signal moves.

Results filed as inconclusive are left out. Active and inactive are the calls of the source. Rule for the calls: active = hit-call score of the fitted dose curve at least 0.9, where 1 is the maximum; inconclusive = response in the unintended direction; inactive = score below 0.9.

The target in the experiment is human AKT serine/threonine Kinase 3 (AKT3), AKT3 (gene 10000) (UniProt Q9Y243). In words: NVS_ENZ_hAKT3: NovaScreen (NVS) Enzymatic Assay for human AKT serine/threonine Kinase 3 (AKT3). As for the experimental part: NVS_ENZ_hAKT3 is a biochemical, single-readout assay that uses extracted gene-proteins in a cell-free assay. Measurements were taken 1 hour after chemical dosing in a 384-well plate.NVS_ENZ_hAKT3 is one of one assay component(s) measured or calculated from the NVS_ENZ_hAKT3 assay. It is designed to make measurements of enzyme activity, a form of enzyme reporter, as detected with fluorescence intensity signals by Fluorescence and electrophoretic mobility shift technology.Data from the assay component NVS_ENZ_hAKT3 was analyzed into 1 assay endpoint. This assay endpoint, NVS_ENZ_hAKT3, was analyzed in the positive analysis fitting direction relative to DMSO as the negative control and baseline of activity. Using a type of enzyme reporter, loss-of-signal activity can be used to understand changes in the enzymatic activity as they relate to the gene AKT3. Furthermore, this assay endpoint can be referred to as a primary readout, because this assay has produced multiple assay endpoints where this one serves a enzymatic activity function. To generalize the intended target to other relatable targets, this assay endpoint is annotated to the kinase intended target family, where the subfamily is serine/threonine kinase. […]
Sequence of human AKT serine/threonine Kinase 3 (AKT3), AKT3 (gene 10000) (Q9Y243 whole entry, looked up): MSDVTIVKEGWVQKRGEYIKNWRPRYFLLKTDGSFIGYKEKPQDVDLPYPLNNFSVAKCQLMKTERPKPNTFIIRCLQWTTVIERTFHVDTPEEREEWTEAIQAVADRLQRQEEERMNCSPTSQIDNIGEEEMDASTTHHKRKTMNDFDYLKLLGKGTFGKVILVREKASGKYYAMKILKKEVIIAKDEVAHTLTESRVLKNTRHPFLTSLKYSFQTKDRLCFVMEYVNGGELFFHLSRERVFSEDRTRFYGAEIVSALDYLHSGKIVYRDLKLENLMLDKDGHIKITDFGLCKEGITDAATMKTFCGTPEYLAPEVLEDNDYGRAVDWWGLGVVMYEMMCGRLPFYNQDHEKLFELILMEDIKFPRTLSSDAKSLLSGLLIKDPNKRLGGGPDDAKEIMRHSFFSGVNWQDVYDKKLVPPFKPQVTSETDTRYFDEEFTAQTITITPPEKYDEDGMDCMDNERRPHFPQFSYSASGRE
With `S=C([S-])NCCNC(=S)[S-].[Mn+2]`, the concentration at half-maximal activity (AC50) was 25 µM (active). Consider `CN(C)C(=S)SSC(=S)N(C)C`, for which the outcome was inactive.
